PubChem BioAssay AID720519 (National Center for Advancing Translational Sciences (NCATS), 2013)
Inconclusive results are not listed. The source made the active and inactive calls. Calls come from the whole dose curve; as a rule, active = well fitted activation curve with a large enough effect; inconclusive = small, poorly fitted or top-dose-only effect; inactive = flat fitted curve, though single readings scatter.

Assay: qHTS for Inhibitors of Cell Surface uPA Generation: Confirmatory Assay for Cherry-picked Compounds
Conditions: cell surface uPA activity generation, qHTS confirmation; series mostly up to 115 µM
Summary of the method: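 RAW 264.7 cells at 4000/well, incubated overnight, then treated with compounds. After 24 h at 37 C, viability was read by ATPlite luminescence. An increase in signal indicates blocked uPA-dependent LF entry.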

Potency, inactive:
Cc1ccc(N=C2SCCCN2C(=O)c2cccc(N3C(=O)CCC3=O)c2)cc1Cl
CCCCNC(=O)c1cc2c(-c3ccc(Cl)cc3)nn(C)c2s1
Cc1ccc(C23CC4CC(CC(C(=O)NN)(C4)C2)C3)cc1
O=C(C1=C[C@H](c2ccccc2)C[C@H](OCCCCO)O1)N1CCN(Cc2ccc3c(c2)OCO3)CC1
Cc1cc(C)cc(NC(=O)C(OC(=O)c2ccc(O)cc2)c2ccccc2)c1 (centres undefined)
COc1cccc(C2CC(c3ccc(C)cc3)n3ncnc3N2)c1 (centres undefined)
Cc1noc(C)c1COc1ccc(C(=O)O)cc1
CCCCn1c(-c2cccnc2)nc2cc3[nH]c(=O)c(C(C)C)nc3cc21
COc1cc(/C=N/NC(=O)c2cc(-c3ccco3)nc3ccccc23)cc(OC)c1O
O=C(Nc1ccc(Cl)cn1)C1CCCN(c2ncnc3c2nc2n3CCCCC2)C1 (centres undefined)
Cn1c(SCC(=O)NNC(=O)c2ccc(Br)cc2)nnc1-c1cccnc1
C=C(C(=O)O)C1CCC2(C)CCCC(C)(O)C2C1 (centres undefined)
Cn1c(SCC(=O)NCCc2ccccc2)ncc(C(=O)Nc2ccc(F)cc2)c1=O
O=C1[C@H]2[C@@H](c3ccc(F)cc3)N3C(=O)N(c4cccc(F)c4)C(=O)[C@@]3(Cc3ccc(Cl)cc3)[C@H]2C(=O)N1C1CCCCC1
O=C(N/N=C/c1cccnc1)c1ccccc1[N+](=O)[O-]
Oc1c(N=NC(=S)Nc2ccccc2F)c2ccccc2n1Cc1ccccc1Cl
O=C(Nn1cnnc1)c1ccc(Cl)cc1
CCOCCCn1c(SCC(=O)Nc2cc(OC)ccc2OC)nc2ccccc2c1=O
CCC(=O)Nc1nc(-c2cc([N+](=O)[O-])cs2)cs1
CCN(CC)C(=O)Cn1cc(/C=C(\C#N)C(=O)NC2CC2)c2ccccc21
COc1ccc(C(c2sc3nc(C)nn3c2O)N2CCC(C(N)=O)CC2)cc1OC (centres undefined)
COc1ccc(C(=O)OCC(=O)N(C)C2CCS(=O)(=O)C2)cc1S(=O)(=O)N(C)Cc1ccccc1 (centres undefined)
O=C(Nc1ccc(Cl)cc1)Nc1nnc(-c2ccncc2)s1
O=C(COC(=O)Cn1cnc2ccccc21)NCc1ccc(F)cc1
COc1cc(CNCCc2ccccc2)cc(Br)c1OCC(=O)Nc1ccccc1C
Cc1cnc(CNC(=O)C2CCC(=O)N(CCc3cccc(F)c3)C2)[nH]1 (centres undefined)
COc1ccc(NS(=O)(=O)c2cc3c(cc2C)NC(=O)CO3)c(OC)c1
COc1ccc(C(=O)NC(C)c2cnn(-c3ccccn3)c2C)o1 (centres undefined)
CC(=O)NCCc1cnc[nH]1
COc1cc(C2NC(=O)NC(C)=C2C(=O)OCC2CCCCC2)ccc1O (centres undefined)
O=C(/C=C/c1cccc(Oc2ccccc2)c1)N1CCOCC1
Cc1nn2c(=O)cc(CSc3nc4ccccc4[nH]3)nc2s1
C[C@@H]1O[C@@H](O[C@@H]2C(=O)c3c(O)cc(O)cc3O[C@H]2c2ccc(O)c(O)c2)[C@H](O)[C@H](O)[C@H]1O
Cc1ccc(S(=O)(=O)N(C)c2ccc(OC(=O)c3ccc(=O)[nH]c3)cc2)cc1
CC1C2=C(CC(C)(C)CC2=O)NC2=C1C(=O)CC(C)(C)C2
CCN(C1CCS(=O)(=O)C1)S(=O)(=O)c1ccc2ccccc2c1 (centres undefined)
O=C(NNC(=O)c1ncc(Cl)c(Cl)c1Cl)c1ccc(F)cc1
COc1ccc(NC(=O)c2cccnc2N2CCOCC2)cc1
CCN(C(=O)c1c(C)noc1C)c1c(N)n(Cc2ccccc2)c(=O)[nH]c1=O
